# High-throughput results deposited in PubChem by National Center for Advancing Translational Sciences (NCATS).
# IL-1B inflam inh: inhibitors of inflammasome signaling (IL-1 beta secretion); THP-1 LPS/ATP IL-1B secretion, AlphaLISA, 16 h; hits give low values; activity change, % at 57.5 µM; 360,000 compounds, 4.7% hits; in the data active = activity change below about -50%; inconclusive = mostly about -30% to -49%
#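 Secreted IL-1B measured by AlphaLISA bead assay after 16 h compound exposure of THP-1 cells; compounds (final up to 57.5 uM) added 1 h before LPS (250 ng/mL) and ATP (1.25 mM) stimulation; lower signal means less secretion.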
# RORg inh: inhibitors of mouse ROR gamma transcriptional activity; Potency, µM (titrated, usually from 53.6 µM), most hits filed as inhibitors; 310,000 compounds, 5.4% hits; AID 2551; Drosophila S2 Gal4-RORgamma UAS-luciferase reporter, 20 h; P51450; note: nearly all actives have a fitted effect of over 60% in size
# Target sequence (P51450 whole entry, looked up, the tested form may be a part): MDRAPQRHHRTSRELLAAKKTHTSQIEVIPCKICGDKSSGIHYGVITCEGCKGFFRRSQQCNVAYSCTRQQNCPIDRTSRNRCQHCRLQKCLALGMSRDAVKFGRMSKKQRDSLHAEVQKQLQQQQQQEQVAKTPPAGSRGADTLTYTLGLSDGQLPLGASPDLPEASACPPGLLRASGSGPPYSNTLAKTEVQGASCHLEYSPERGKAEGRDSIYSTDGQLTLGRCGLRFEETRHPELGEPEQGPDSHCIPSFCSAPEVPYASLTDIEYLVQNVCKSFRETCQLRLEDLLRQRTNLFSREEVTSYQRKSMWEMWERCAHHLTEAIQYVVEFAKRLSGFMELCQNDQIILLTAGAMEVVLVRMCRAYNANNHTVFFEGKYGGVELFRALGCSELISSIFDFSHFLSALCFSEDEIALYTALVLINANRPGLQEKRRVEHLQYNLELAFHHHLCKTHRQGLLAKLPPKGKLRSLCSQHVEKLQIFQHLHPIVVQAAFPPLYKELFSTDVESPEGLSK
#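 Luminescence from a UAS-regulated Photinus luciferase reporter in stably transfected Drosophila Schneider cells is measured; decreased signal marks ROR gamma inhibition. Fusion expression is induced by 700 uM copper sulfate for 20 hr.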
# LDHA inh: LDHA (human) enzyme inhibition | purified LDHA, NADH/diaphorase-resazurin fluorescence; hits give low values | activity change, % (values are at about 110 or 230 µM) | 480,000 compounds, 0.15% hits | AID 1347041; in the data active = activity change below about -30%; inconclusive = mostly about -25% to -30%
#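 Human LDH5 (2 nM) was incubated with 0.06 mM NADH and 0.2 mM pyruvate for 5 min at room temperature in Tris pH 7.4. Remaining NADH was coupled through diaphorase/resazurin, and resorufin fluorescence was read at 0 and 20 min.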
# Gal4-VP16 FLuc: counter-screen for ROR gamma inhibitors: Gal4-VP16 reporter. Potency, µM (titrated, usually from 53.6 µM), most hits filed as inhibitors. 310,000 compounds, 3.5% hits. Drosophila S2 Gal4-VP16 UAS-luciferase, luminescence, 20 h;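 note: Gal4-VP16 expression switched on by copper sulfate through the metallothionein promoter; nearly all actives have a fitted effect of over 50% in size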
# TDP1 cell noCPT: qHTS for Inhibitors of human tyrosyl-DNA phosphodiesterase 1 (TDP1): qHTS in cells in absence of CPT. DT40 Tdp1-/- hTDP1 cells, no CPT, ATP luminescence, 48 h. 420,000 compounds, 15% hits. Potency, µM (titrated, usually from 46.2 µM), hits mostly inhibitors; note: nearly all actives have a fitted effect of over 55% in size
#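 A cellular qHTS used chicken DT40 cells lacking endogenous Tdp1 but carrying stably transfected human TDP1. Compounds were applied without camptothecin, and cell growth kinetics were judged by ATP-dependent luminescence after ≥48 hr.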
# TDP1 cell CPT: growth inhibition of DT40 Tdp1-/-;hTDP1 cells with camptothecin (screen for TDP1 inhibitors); chicken DT40 Tdp1-/-;hTDP1 cells + 20 nM CPT, ATP luminescence, 48 h; Potency, µM (titrated, usually from 46.2 µM), usual class: inhibitors; 420,000 compounds, 12% hits; note: nearly all actives have a fitted effect of over 55% in size
#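 Chicken DT40 Tdp1-/- cells complemented with human TDP1, 400 cells/well, exposed to compounds plus 20 nM camptothecin for at least 48 h at 37 C; viability read as ATP content by CellTiter-Glo luminescence.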
# A number is an active result; 0 = inactive; ? = inconclusive; - = not tested or not shown. The list is not random: actives were taken first. Their share in the collection is about 18%. Unless noted, calls come from the whole dose curve; as a rule, active = well fitted curve in the direction sought with a large enough effect; inconclusive = small, poorly fitted or top-dose-only effect, or another doubt; inactive = no such curve, though single readings can be large; an effect the other way counts as inactive or inconclusive.
SMILES,IL-1B inflam inh,RORg inh,LDHA inh,Gal4-VP16 FLuc,TDP1 cell noCPT,TDP1 cell CPT
Cc1cc2cc(CNC(=O)Nc3ccccc3)ccc2n1C,0,?,0,0,0,0
COc1ccc(CN(CCCN)c2ccc(Br)cn2)cc1,-,-,0,-,11µM,?
CN(C)CCN(Cc1ccccc1)c1nccc(N(C)C)c1C#N,0,0,0,0,0,0
Cc1ccc2nc(C)cc(C(=O)O)c2c1,-,-,0,-,-,-
COC(=O)C(CCSC)NC(=O)c1c(C)oc2ncn(CC(C)C)c(=O)c12 (stereo unspecified),-,-,0,-,13µM,0
Cc1cccc(NC(=O)CCCn2c(C)c3cnn(-c4ccccc4)c(=O)c3c2C)c1C,-,-,0,-,?,20.6µM
O=C(Nc1nc(=O)n(C(=O)C2CC2)s1)c1ccccc1,?,0,0,?,23µM,21µM
CC(N)(CCc1ccccc1)C(=O)O (stereo unspecified),-,-,0,-,-,-
CCc1nnc(NC(=O)c2ccc(OCc3c(C)noc3C)c(OC)c2)s1,0,0,0,0,0,0
CC(=O)c1cccc(NC(=O)C2(c3cccc(Br)c3)CCCC2)c1,-,-,0,-,-,-
COC(=O)c1cc(OC)c(OC)cc1NC(=S)NC(=O)c1ccco1,0,8.91µM,0,0,10.3µM,20.6µM
COc1ccc(C(=O)NCC(=O)N2CCN(c3ccc(Cl)cc3)CC2)cc1,0,0,0,0,?,0
O=C(Cn1ccc2c(Cl)cccc21)Nc1ccc(O)cc1,-,-,0,-,-,-
COc1ccc(OC)c(-c2cc(-c3cccnc3)nc(N)c2C#N)c1,0,0,0,0,0.92µM,0.92µM
COc1ccc(/C=C(\C#N)c2nc3ccc(C)cc3[nH]2)cc1OC,-,-,0,-,-,-
COc1ccccc1NC(=O)COC(=O)c1cc(=O)c2ccccc2o1,-,-,0,-,-,-
COCc1c(C#N)c(NCc2cc(OC)c(OC)c(OC)c2)nc(C)c1[N+](=O)[O-],0,?,0,?,20.6µM,18.4µM
COc1cccc(OCCn2c(C)nc3cc(C)c(C)cc32)c1,-,-,0,-,-,-
CCn1c(SC(C)C(=O)Nc2ccc3c(c2)OCO3)nc2ccc(Br)cc2c1=O (stereo unspecified),-,-,0,-,-,-
Cc1cccc(NC(=S)NCc2ccccn2)c1,0,5µM,0,?,0,0
CC(C)(C)OC(=O)N1CCC(C(=O)Nc2cccc(C(=O)NCCCCc3ccccc3)c2)CC1,0,-,0,-,?,?
Cc1ccc(Cl)cc1N1CCN(C(=O)Cc2cn(C)c3ccccc23)CC1,0,0,0,0,?,?
Cc1ccc(NS(=O)(=O)c2c(F)cc(F)cc2Br)cc1C,-,-,0,-,-,-
CC(C)C(C)NC(=O)CSc1ccc2ccccc2n1 (stereo unspecified),-,-,-32,-,-,-
CN(C)c1ccc(-c2csc(C(O)(c3ccccc3)C(F)(F)F)n2)cc1 (stereo unspecified),0,-,0,-,7.3µM,10µM
SMILES,IL-1B inflam inh,RORg inh,LDHA inh,Gal4-VP16 FLuc,TDP1 cell noCPT,TDP1 cell CPT
CC1(C(=O)NCCC#N)CCN1C(=O)c1ccccc1CCc1ccccc1 (stereo unspecified),0,-,0,-,0,?
O=C(Sc1ccc(Cl)cc1)c1ccccc1F,-,-,0,-,-,-
COc1ccc(-c2cc(C(=O)N(C)Cc3nc4ccccc4c(=O)[nH]3)c3ccccc3n2)cc1OC,0,-,0,-,21µM,?
CCCc1nc2c3ccccc3ccn2c1Cc1ccc(C)cc1,0,-,0,-,?,21µM
COc1ccc([C@H]2CC(=O)C=C(c3ccc(CNC(=O)OC(C)(C)C)cc3)C2)cc1,0,-,0,-,23µM,?
COc1ccc(CN(CC2CCCO2)C(=O)CN2C(=O)C(C)Oc3ccc(C)cc32)cc1OC (stereo unspecified),0,?,0,0,18µM,?
